Consider 19 compounds from PubChem BioAssay (NCATS).

A number with no mark means an inactive call. Records with an inconclusive call do not appear. Active and inactive are the calls of the source. Calls follow the shape of the dose curve; as a rule, active = well fitted curve in the direction sought with a large enough effect; inconclusive = small, poorly fitted or top-dose-only effect, or another doubt; inactive = no such curve, though single readings can be large; an effect the other way counts as inactive or inconclusive.

Assay [1] is described as follows: Quantitative High-Throughput drug screen in 47 multiple myeloma cell lines against the NCATS MIPE library collection: FR4_PLB cell viability assay (AID 1918924; also: nearly all actives have a fitted effect of over 35% in size; also: potency is read from the fitted curve at half-maximal effect). A digest of the protocol: (§1)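 Myeloma cell lines, 500 cells per well, exposed to MIPE 4.0 library compounds for 48 h at 37C, 5% CO2. Viability from ATP by CellTiter-Glo luminescence; normalised to DMSO (100%) and media-only (0%) wells.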

Assay [2] is described as follows: Quantitative High-Throughput drug screen in 47 multiple myeloma cell lines against the NCATS MIPE library collection: Delta47_JCRB cell viability assay (AID 1918925; also: nearly all actives have a fitted effect of over 45% in size; also: potency is read from the fitted curve at half-maximal effect). A digest of the protocol:
(§2)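 CellTiter-Glo ATP luminescence gave viability after 48 h compound treatment at 37C of 500 multiple myeloma cells per well. Normalisation used DMSO-only wells as 100% and media-only wells as 0% viability; primary qHTS of approved and investigational drugs.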

Assay [3] can be described thus: Quantitative High-Throughput drug screen in 47 multiple myeloma cell lines against the NCATS MIPE library collection: EJM_DSMZ cell viability assay (AID 1918926; also: nearly all actives have a fitted effect of over 30% in size; also: potency is read from the fitted curve at half-maximal effect). A digest of the protocol:
as §2

Assay [4] in a line: Quantitative High-Throughput drug screen in 47 multiple myeloma cell lines against the NCATS MIPE library collection: ARP1_JJKsccF8 cell viability assay (AID 1918928; also: nearly all actives have a fitted effect of over 40% in size; also: potency is read from the fitted curve at half-maximal effect). The essentials: (§3)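 Myeloma cells at 500 per well in 1536-well format treated with MIPE 4.0 library by pin transfer for 48 h at 37C, 5% CO2. Viability from ATP luminescence (CellTiter-Glo), normalized to DMSO (100%) and media-only (0%) wells.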

A short description of assay [5]: Quantitative High-Throughput drug screen in 47 multiple myeloma cell lines against the NCATS MIPE library collection: ARD_JJKsccE7 cell viability assay (AID 1918929; also: potency is read from the fitted curve at half-maximal effect). The essentials:
as §2

Assay [6] can be described thus: Quantitative High-Throughput drug screen in 47 multiple myeloma cell lines against the NCATS MIPE library collection: Karpas620_DSMZ cell viability assay (AID 1918959). Also: nearly all actives have a fitted effect of over 30% in size. Also: potency is read from the fitted curve at half-maximal effect. A digest of the protocol:
as §1

The nature of assay [7]: Quantitative High-Throughput drug screen in 47 multiple myeloma cell lines against the NCATS MIPE library collection: KMM1_JCRB cell viability assay (AID 1918960). Also: nearly all actives have a fitted effect of over 30% in size. Also: potency is read from the fitted curve at half-maximal effect. The essentials: as §3
Assay [8] is described as follows: Quantitative High-Throughput drug screen in 47 multiple myeloma cell lines against the NCATS MIPE library collection: Karpas417_ECACC cell viability assay (AID 1918961). The conditions noted are these: Karpas417 myeloma viability, CellTiter-Glo ATP luminescence, 48 h; viability (% of DMSO): at 45.8 µM (top of the series). A digest of the protocol:
as §1
A general note: ATP-based viability assays read luminescence as a measure of living cells.

Assay [9] is described as follows: Quantitative High-Throughput drug screen in 47 multiple myeloma cell lines against the NCATS MIPE library collection: JIM3_ECACC cell viability assay (AID 1918963; also: nearly all actives have a fitted effect of over 35% in size). A digest of the protocol: as §1
The nature of assay [10]: Quantitative High-Throughput drug screen in 47 multiple myeloma cell lines against the NCATS MIPE library collection: JIM1_ECACC cell viability assay (AID 1918964; also: potency is read from the fitted curve at half-maximal effect). A digest of the protocol: as §2
Assay [11] in a line: Quantitative High-Throughput drug screen in 47 multiple myeloma cell lines against the NCATS MIPE library collection: KHM11_PLB cell viability assay (AID 1918962). Also: nearly all actives have a fitted effect of over 35% in size. A digest of the protocol:
as §1

Assay [12] addresses Phospholipid hydroperoxide glutathione peroxidase GPX4 (Homo sapiens) (UniProt P36969). Description: Primary qHTS Assay for Inhibitors of Recombinant Selenoprotein Glutathione Peroxidase 4 (GPX4) (AID 1845192). Also: nearly all actives have a fitted effect of over 65% in size. Also: potency is read from the fitted curve at half-maximal effect. The essentials:
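GR-coupled assay: recombinant GPX4 preincubated 30 min with compound at room temperature; final 200 nM GPX4, 1 mM GSH, 0.5 mM cumene hydroperoxide, 0.5 mM NADPH, 100 nM GR, 0.01% BSA, pH 7.5 Tris. NADPH fluorescence (340/450 nm) read at 0 and 15 min.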
A general note: Quantitative high-throughput screening tests each substance at several concentrations.

Assay [13] can be described thus: Quantitative High-Throughput drug screen in 47 multiple myeloma cell lines against the NCATS MIPE library collection: AMO1_DSMZ cell viability assay (AID 1918927; also: nearly all actives have a fitted effect of over 30% in size; also: potency is read from the fitted curve at half-maximal effect). A digest of the protocol:
as §2

In assay [14] the target is Luciferin 4-monooxygenase (Photinus pyralis) (UniProt P08659). Description: Primary firefly luciferase (FLuc) qHTS assay for identification of artifact compounds. (AID 1845220).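 Also: plate controls were DMSO vehicle for no effect and no enzyme for full effect; nearly all actives have a fitted effect of over 60% in size.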 A digest of the protocol: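 Titrated compounds were incubated 15 min at RT, protected from light, with luciferin and ATP at 10 uM; reaction started with 10 nM FLuc, luminescence imaged at 5 min, and concentration-response fitted by Hill equation.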

Assay [15] can be described thus: Primary fluorescence-based thiol-reactive (MSTI) qHTS assay for identification of artifact compounds. (AID 1845221).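 Also: thiol-reactive compounds lower the probe fluorescence signal; nearly all actives have a fitted effect of over 65% in size.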 A digest of the protocol:
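One-hour, room-temperature, dark incubation of compound with 4 uM MSTI in PBS (pH 7.4, 2% DMSO) precedes a fluorescence read at 525 nm excitation, 598 nm emission; Hill-equation fitting yields concentration-response values.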

Assay [16] concerns Nanoluciferase (engineered Oplophorus gracilirostris luciferase). The assay is described as follows: Primary Nanoluciferase (NLuc) qHTS assay for identification of artifact compounds. (AID 1845222).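 Also: NLuc secreted into diluted conditioned medium of S16 cells; 0% = DMSO and -100% = no enzyme.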 A digest of the protocol:
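qHTS format, against NLuc in S16 cell-conditioned medium. Nano-Glo substrate 1:100 was added after 15 min at room temperature. Luminescence was taken after a further 5 min.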

Chain of Phospholipid hydroperoxide glutathione peroxidase GPX4 (Homo sapiens) (P36969 whole entry, looked up): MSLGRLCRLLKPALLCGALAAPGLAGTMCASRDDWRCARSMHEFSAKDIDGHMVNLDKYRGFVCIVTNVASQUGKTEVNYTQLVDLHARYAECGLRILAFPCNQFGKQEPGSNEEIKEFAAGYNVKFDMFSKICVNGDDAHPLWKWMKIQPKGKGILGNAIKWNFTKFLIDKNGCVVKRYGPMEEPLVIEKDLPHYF

Take `C[C@H](Cn1cnc2c(N)ncnc21)OCP(=O)(O)O`: the Potency result in assay [1], in assay [2], in [3], in assay [4], in [5] and in [6] was “inactive” each time. Moreover, the Potency result in assay [7], in [8], in assay [9] and in assay [10] was “inactive” throughout.

Turning to `CC1=C(C(=O)O)N2C(=O)[C@@H](NC(=O)[C@H](N)C3=CCC=CC3)[C@H]2SC1`, the Potency entry in [2], in assay [3], in assay [4], in assay [6], in assay [7] and in assay [11] was “inactive” in each case. Also, the Potency entry in assay [9] is “inactive”.

In the case of `CCN(CC)CCOc1ccc(Cc2ccccc2)cc1`, the Potency result in [12], in [2] and in [9] was “inactive” in each case. Moreover, the figures for the Potency in assay [13] and in assay [6] were 20.9 µM (active) and 14.8 µM (active), respectively.

For the compound `CCC(C)(Oc1ccc(C2(c3ccc(OC(C)(CC)C(=O)O)cc3)CCCCC2)cc1)C(=O)O` (centres undefined), the Potency entry in assay [12], in assay [14], in assay [15], in [1], in assay [2] and in [3] was “inactive” each time. Moreover, the Potency result in assay [13], in assay [5], in assay [6] and in assay [7] was “inactive” each time. For the same compound, the call in [16] was inactive.

Turning to `CC1=C(C)C(=O)C(C(CCCCCC(=O)O)c2ccccc2)=C(C)C1=O` (centres undefined), in assay [12], the Potency was 11.2 µM (active). The Potency entry in assay [1], in [3] and in [6] was “inactive” each time.

As for `COc1cc(C(C)=O)ccc1OCCCN1CCC(c2noc3cc(F)ccc23)CC1`, the Potency result in assay [3] and in [9] was “inactive” each time.

Regarding `CNC[C@@H](O)[C@@H](O)[C@H](O)[C@H](O)CO`, the Potency entry in assay [3], in assay [13], in assay [4], in [5], in assay [6] and in assay [9] was “inactive” throughout. In addition, the Potency entry in assay [10] is “inactive”.

Take `O=C(O)c1cc(=O)c2c(OCC(O)COc3cccc4oc(C(=O)O)cc(=O)c34)cccc2o1`: the Potency entry in assay [12], in assay [3], in assay [13], in assay [4], in assay [5] and in assay [9] was “inactive” throughout.

`CS(=O)(=O)OCCCCOS(C)(=O)=O`: the Potency result in assay [12], in [2], in assay [13], in [5], in assay [6] and in [7] was “inactive” throughout. Also, the Potency result in assay [9] is “inactive”. Besides, the Potency in assay [1] is 4.18 µM (active).

On to `CC(C)c1nc(CN(C)C(=O)N[C@H](C(=O)N[C@@H](Cc2ccccc2)C[C@H](O)[C@H](Cc2ccccc2)NC(=O)OCc2cncs2)C(C)C)cs1`, for which the Potency entry in assay [12], in assay [14], in assay [15], in assay [3], in assay [6] and in assay [7] was “inactive” each time. For the same compound, the Potency entry in assay [8] is “inactive”. Moreover, the compound was called inactive in assay [16]. Moreover, in [1], the Potency is 11.8 µM (active).

With `CCCCCCCCOc1ccccc1C(=O)Nc1ccc(C(=O)OCC[N+](C)(CC)CC)cc1`, the figures for the Potency in assay [2], in [4] and in [6] were 18.7 µM (active), 20.9 µM (active) and 5.9 µM (active), respectively. In addition, the Potency entry in assay [13] and in assay [5] was “inactive” in each case.

As for `O=C(CS(=O)Cc1ccco1)NCC=CCOc1cc(CN2CCCCC2)ccn1` (centres undefined), the Potency result in [1], in assay [3], in assay [13], in assay [5], in assay [7] and in assay [9] was “inactive” in each case. In assay [10], the Potency entry is “inactive”.

For the compound `CCOC(=O)c1c(C)n(C)c2ccc(O)cc12`, the Potency result in [1], in assay [3], in assay [13], in [5], in assay [6] and in [7] was “inactive” each time.

Consider `Cc1cc2cc3c(C)cc(=O)oc3c(C)c2o1`, for which, in assay [12], the Potency result was “inactive”. The values for the Potency in assay [2], in assay [3] and in [6] were 20.9 µM (active), 5.9 µM (active) and 23.5 µM (active), respectively.

`CN(C)[C@@H](CCOc1cccc2ccccc12)c1ccccc1`: the Potency is 18.7 µM (active) in [1], 18.7 µM (active) in assay [2] and 26.4 µM (active) in assay [4]. Also, the Potency result in assay [6] and in assay [10] was “inactive” in each case.

`S=c1nc[nH]c2nc[nH]c12`: the Potency entry in assay [12], in [3], in [13] and in [6] was “inactive” in each case. Also, the Potency in [4] was 2.35 µM (active); in assay [5] it was 2.35 µM (active); in [7] it was 4.69 µM (active).

Regarding `O=C(O)CCNC(=O)c1ccc(N=Nc2ccc(O)c(C(=O)O)c2)cc1`, the Potency result in assay [12], in assay [1], in assay [2], in assay [3], in [4] and in assay [5] was “inactive” in each case. For the same compound, the Potency entry in assay [6] and in assay [7] was “inactive” each time.

Turning to `CCCCC(CC)COC(=O)C(C#N)=C(c1ccccc1)c1ccccc1` (centres undefined), the Potency result in assay [12], in assay [1], in assay [3], in [13], in [4] and in [6] was “inactive” in each case. The Potency entry in assay [7], in assay [11] and in [10] was “inactive” throughout. For the same compound, the viability (% of DMSO) in assay [8] is 94.7% (active).

On to `Nc1ccn([C@@H]2O[C@H](CO)[C@@H](O)C2O)c(=O)n1` (some centres undefined), for which the Potency entry in assay [1], in assay [2], in assay [3], in assay [13], in assay [6] and in assay [8] was “inactive” in each case. Further, the Potency was 8.33 µM (active) in assay [5] and 4.18 µM (active) in [10].
